Inconclusive results are not listed. A call without a number means that no potency is given here. The source made the active and inactive calls. Calls follow the shape of the dose curve; as a rule, active = well fitted curve in the direction sought with a large enough effect; inconclusive = small, poorly fitted or top-dose-only effect, or another doubt; inactive = no such curve, though single readings can be large; an effect the other way counts as inactive or inconclusive.
Assays:
[1] = qHTS of pediatric cancer cell lines to identify multiple opportunities for drug repurposing: Primary screen for DAOY cells (AID 1347090); also: series mostly up to about 46 µM; nearly all actives have a fitted effect of over 55% in size
Procedure, shortened: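 Eight- or eleven-point concentration series, 48 h treatment at 37 degrees C in growth media; readout CellTiter-Glo luminescence. Potency and efficacy were taken from the concentration-response curves.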

[2] = qHTS of pediatric cancer cell lines to identify multiple opportunities for drug repurposing: Primary screen for SJ-GBM2 cells (AID 1347091)
Description: Drug repurposing or repositioning has been offered as a strategy for drug development in oncology programs. This approach has special potential for childhood cancers and other rare or orphan diseases, where the expected return on new drug development has been a disincentive to pharmaceuticals.
In this project we exploit the poly-pharmacology of drugs to discover new indications via phenotypic screening of a panel of 19 well-characterized cell lines derived from solid tumors seen in children and adolescents. The goal is to identify approved drugs with previously unrecognized anticancer properties that has the potential to reveal new mechanisms and biological processes involved in carcinogenesis or drug resistance. We employed a titration-based paradigm (quantitative high-throughput screening or qHTS), where all compounds were tested at multiple concentrations for their effect on cell viability. Concentration-response curves (CRCs) were derived directly from the primary screen, and both potency and efficacy values were used to identify compounds with robust bioactivity profiles. We screened the NIH Chemical Genomics Center (NCGC) Pharmaceutical Collection (NPC) and Mechanism Interrogation Plate (MIPE) small molecule collections of approved and investigational compounds against these cell lines; and measured metabolically active cells after 48 hours of compound treatment as a proxy for cell viability.
Assay Submitter: Nathalia J. Martinez, National Center for Advancing Translational Sciences, National Institutes of Health, Rockville, MD, USA; email: natalia.martinez@nih.gov
[1] Shen, M et al. Quantitative high-throughput phenotypic screening of pediatric cancer cell lines identifies multiple opportunities for drug repurposing. Oncotarget 2017 Dec 19;9(4):4758-4772. PMID 29435139.
The cells were obtained from University of North Carolina (UNC), Pediatric Preclinical Testing Program (PPT), and Coriell Institute (CI).
qHTS cell viability assay:
Cells were assayed in growth media at a density of 500-1,000 cells/well. Five microliters of cells were dispensed into 1,536-well, white, solid-bottom, TC-treated plates (Greiner Bio One) using a multidrop dispenser and incubated at 37 degrees C, 5% CO2, under a humidified atmosphere for 5 hours. Twenty-three nanoliters of compounds and controls (neutral control DMSO or positive control bortezomib at final concentration of 2.3 µM) were subsequently transferred by Kalypsys pintool. For primary screens, the MIPE collection was tested at 11-point dilutions (final concentrations range from 0.78 nM to 46 µM) and the NPC collection at 8-point dilutions (final concentrations range from 0.59 nM to 46 µM). Compounds tested in follow-up screens were assayed at 11-point dilutions. Cells were incubated for 48 hours, followed by addition of 3 uL of CellTiter-Glo (Promega). After a 15 min incubation at room temperature, samples were analyzed for luminescence intensity using a ViewLux High-throughput CCD imager equipped with clear filters.

[3] = qHTS of pediatric cancer cell lines to identify multiple opportunities for drug repurposing: Primary screen for A673 cells (AID 1347092); also: nearly all actives have a fitted effect of over 45% in size; also: potency is read from the fitted curve at half-maximal effect
Procedure, shortened: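 Luminescence from CellTiter-Glo, taken after 15 min at room temperature, served as the proxy for metabolically active cells following 48 h treatment. Both potency and efficacy were taken from curves fitted to the titration data.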

[4] = qHTS of pediatric cancer cell lines to identify multiple opportunities for drug repurposing: Primary screen for SK-N-MC cells (AID 1347093); also: series mostly up to about 46 µM
Procedure, shortened: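 Metabolically active cells were quantified by ATP-dependent luminescence (CellTiter-Glo, 15 min at room temperature) following 48 h treatment. Cells had been plated at 500-1,000 per well and settled for 5 h beforehand.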

[5] = qHTS of pediatric cancer cell lines to identify multiple opportunities for drug repurposing: Primary screen for BT-37 cells (AID 1347094); also: series mostly up to about 57 µM
Procedure, shortened: (§1)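 Following a 5-hour attachment period, cells at 500-1,000/well received compounds and were cultured for 48 hours. CellTiter-Glo was added and luminescence read to estimate viable, metabolically active cells.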

[6] = qHTS of pediatric cancer cell lines to identify multiple opportunities for drug repurposing: Primary screen for NB-EBc1 cells (AID 1347095)
Procedure, shortened: as §1

[7] = qHTS of pediatric cancer cell lines to identify multiple opportunities for drug repurposing: Primary screen for U-2 OS cells (AID 1347096); also: nearly all actives have a fitted effect of over 50% in size
Procedure, shortened: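 Cells (500-1,000/well) in growth media were settled 5 h at 37 degrees C, then given compounds for 48 h. Viability was read as CellTiter-Glo luminescence. Primary runs used MIPE at 11 points (0.78 nM-46 µM) and NPC at 8 points (0.59 nM-46 µM); follow-ups used 11 points.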

[8] = qHTS of pediatric cancer cell lines to identify multiple opportunities for drug repurposing: Primary screen for Saos-2 cells (AID 1347097); also: nearly all actives have a fitted effect of over 40% in size; also: potency is read from the fitted curve at half-maximal effect
Procedure, shortened: as §1

[9] = qHTS of pediatric cancer cell lines to identify multiple opportunities for drug repurposing: Primary screen for SK-N-SH cells (AID 1347098); also: nearly all actives have a fitted effect of over 65% in size; also: potency is read from the fitted curve at half-maximal effect
Procedure, shortened: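 Cells (500-1,000/well) rested 5 h, then received compounds for 48 h; metabolically active cells were measured by CellTiter-Glo luminescence. Final concentrations spanned up to 46 µM (MIPE, 11-point) or 0.59 nM-46 µM (NPC, 8-point) in primary screens, 11-point in follow-ups.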

[10] = qHTS of pediatric cancer cell lines to identify multiple opportunities for drug repurposing: Primary screen for NB1643 cells (AID 1347099); also: nearly all actives have a fitted effect of over 50% in size; also: potency is read from the fitted curve at half-maximal effect
Procedure, shortened: as §1

Q: With CCOCCOC(=O)/C=C/c1ccc(OC)cc1 as the molecule, how does the outcome [1] read?
A: The outcome was “inactive”.

Q: What about the outcome [2] of the same molecule?
A: Its outcome is “inactive”.

Q: What about the Potency [3] of the same molecule?
A: The Potency was “inactive”.

Q: And the outcome [4]?
A: Its outcome is “inactive”.

Q: And the outcome [5]?
A: Its outcome is “inactive”.

Q: What about the outcome [6] of the same molecule?
A: Its outcome is “inactive”.

Q: And the outcome [7]?
A: Its outcome is “inactive”.

Q: And the Potency [8]?
A: Its Potency is “inactive”.

Q: And the Potency [9]?
A: The Potency was “inactive”.

Q: What about the Potency [10] of the same molecule?
A: Its Potency is “inactive”.

Q: Which outcome [1] does the source give for O=C(O)c1ccccc1NCCc1ccccc1 here?
A: The outcome was “inactive”.

Q: And the outcome [2]?
A: Its outcome is “inactive”.

Q: What about the Potency [3] of the same molecule?
A: Its Potency is “inactive”.

Q: What about the outcome [5] of the same molecule?
A: The outcome was “inactive”.

Q: And the outcome [6]?
A: Its outcome is “inactive”.

Q: And the outcome [7]?
A: Its outcome is “inactive”.

Q: And the Potency [8]?
A: Its Potency is “inactive”.

Q: What about the Potency [9] of the same molecule?
A: The Potency was “inactive”.

Q: And the Potency [10]?
A: The Potency was “inactive”.

Q: What does the source list for Cc1ccc(N)cc1O?
A: outcome [2]: inactive; Potency [3]: 30.6 µM (active); Potency [9]: 31.4 µM (active)

Q: With O=C(O)c1c(O)c(-c2ccccc2)nc2ccccc12 as the molecule, how does the outcome [1] read?
A: Its outcome is “inactive”.

Q: What about the outcome [2] of the same molecule?
A: The outcome was “inactive”.

Q: And the Potency [3]?
A: Its Potency is “inactive”.

Q: What about the outcome [5] of the same molecule?
A: Its outcome is “inactive”.

Q: What about the outcome [7] of the same molecule?
A: Its outcome is “inactive”.

Q: And the Potency [8]?
A: The Potency was “inactive”.

Q: What about the Potency [9] of the same molecule?
A: The Potency was “inactive”.

Q: And the Potency [10]?
A: Its Potency is “inactive”.

Q: Which outcome [1] does the source give for CCC(C(=O)O)c1ccc(N2Cc3ccccc3C2=O)cc1 (centres undefined) here?
A: Its outcome is “inactive”.

Q: And the outcome [2]?
A: Its outcome is “inactive”.

Q: And the Potency [3]?
A: The Potency was “inactive”.

Q: What about the outcome [4] of the same molecule?
A: The outcome was “inactive”.

Q: What about the outcome [5] of the same molecule?
A: Its outcome is “inactive”.

Q: What about the outcome [6] of the same molecule?
A: The outcome was “inactive”.

Q: And the outcome [7]?
A: The outcome was “inactive”.

Q: What about the Potency [8] of the same molecule?
A: Its Potency is “inactive”.

Q: And the Potency [9]?
A: Its Potency is “inactive”.

Q: What about the Potency [10] of the same molecule?
A: Its Potency is “inactive”.

Q: For Nc1ccccc1N, which outcome [2] is on record?
A: The outcome was “inactive”.

Q: And the Potency [3]?
A: The Potency was 15.4 µM (active).

Q: And the Potency [8]?
A: Its Potency is 30.6 µM (active).

Q: And the Potency [10]?
A: Its Potency is 30.6 µM (active).
